Data: PubChem BioAssay
A number with no mark means an inactive call. Active and inactive are the calls of the source. Rule as the data show it, unless noted: active = inhibition above about 33%; inactive = the rest.

What was measured:
[1] = StAR promoter reporter inhibitors, counter-screen for LRH-1 inverse agonist project, cell-based, luminescence, high throughput (AID 651611; in the data active = inhibition above about 28%); settings: StAR promoter luciferase reporter counterscreen, at 3.6 µM, hits give high values
[2] = target: Nuclear receptor subfamily 5 group A member 2 (Homo sapiens) (UniProt O00482); test: NR5A2 activity suppression in reporter cells – cell-based, luminescence, confirmation (AID 651613; in the data active = inhibition above about 42%;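 also: HEK293T cells co-transfected with LRH-1 and StAR promoter luciferase reporter; 0% = vehicle wells and 100% = parental cells lacking receptor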); settings: cell-based LRH-1 luciferase reporter, inverse agonism; at 3.6 µM; hits give high values
[3] = target: Steroidogenic factor 1 (Homo sapiens) (UniProt Q13285); test: inverse agonism at SF1 nuclear receptor – cell-based, luminescence, high throughput, counter-screen for LRH-1 inverse agonist project (AID 651614; in the data active = inhibition above about 44%;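 also: cells cotransfected with StAR promoter reporter and SF1 expression vector; 0% = vehicle on cells with receptor and 100% = vehicle on cells lacking receptor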); settings: cell-based SF1 luciferase reporter, at 3.6 µM, hits give high values
[4] = compounds suppressing VP16-driven luciferase signal – cell-based, luminescence, high throughput, counter-screen for LRH-1 inverse agonist project (AID 651615); settings: Gal4-VP16 luciferase reporter cells, at 3.6 µM, hits give high values

Sequence of Nuclear receptor subfamily 5 group A member 2 (Homo sapiens) (O00482 whole entry, looked up): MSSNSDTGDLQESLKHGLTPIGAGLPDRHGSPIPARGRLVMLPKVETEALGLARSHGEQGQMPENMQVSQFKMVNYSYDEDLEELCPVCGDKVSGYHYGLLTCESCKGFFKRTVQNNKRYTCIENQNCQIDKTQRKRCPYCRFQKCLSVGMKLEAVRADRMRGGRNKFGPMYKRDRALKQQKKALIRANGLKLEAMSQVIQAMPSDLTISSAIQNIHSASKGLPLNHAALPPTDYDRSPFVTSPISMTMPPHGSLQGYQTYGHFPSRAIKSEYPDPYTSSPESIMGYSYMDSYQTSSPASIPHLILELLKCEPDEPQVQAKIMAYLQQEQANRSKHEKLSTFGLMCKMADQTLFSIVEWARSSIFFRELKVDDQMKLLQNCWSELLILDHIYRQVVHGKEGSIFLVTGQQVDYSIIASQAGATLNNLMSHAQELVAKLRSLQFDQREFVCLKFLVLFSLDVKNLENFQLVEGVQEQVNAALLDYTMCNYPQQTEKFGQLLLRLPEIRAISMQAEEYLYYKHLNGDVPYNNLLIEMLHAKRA
Sequence of Steroidogenic factor 1 (Homo sapiens) (Q13285 whole entry, looked up, the tested form may be a part): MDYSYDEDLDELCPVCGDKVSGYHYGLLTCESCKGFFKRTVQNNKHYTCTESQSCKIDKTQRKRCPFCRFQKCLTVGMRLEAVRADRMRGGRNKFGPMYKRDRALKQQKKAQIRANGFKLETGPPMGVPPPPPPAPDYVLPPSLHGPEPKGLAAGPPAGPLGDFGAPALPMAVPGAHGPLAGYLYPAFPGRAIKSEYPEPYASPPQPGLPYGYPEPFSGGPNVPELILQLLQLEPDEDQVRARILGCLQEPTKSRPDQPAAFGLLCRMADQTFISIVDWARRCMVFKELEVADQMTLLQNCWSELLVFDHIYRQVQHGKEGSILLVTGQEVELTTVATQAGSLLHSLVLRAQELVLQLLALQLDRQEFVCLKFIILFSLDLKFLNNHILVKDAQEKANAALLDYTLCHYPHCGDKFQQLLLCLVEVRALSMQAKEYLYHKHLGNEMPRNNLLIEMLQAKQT

Compound | inhibition [1] | inhibition [2] | inhibition [3] | inhibition [4]
CCCCCc1ccc(OCCCC[n+]2ccc(C)cc2)c(CCCCC)c1 | 21.4% | 42.3% (active) | 45.7% (active) | 45.6% (active)
COc1cc(C)c(C(=O)Oc2cc(C)c(C(=O)O)c(O)c2C)c(O)c1C | 14.9% | 73.8% (active) | 70.7% (active) | -10.6%
O=C(Nc1ccc(Nc2ccccc2)cc1)c1cc([N+](=O)[O-])ccc1Cl | 6% | 52.7% (active) | 53.4% (active) | 9.35%
O=[N+]([O-])c1cnccc1Nc1ccc(Cl)cc1 | 15.6% | 64.1% (active) | 60.5% (active) | 18.9%
COc1ccc(-c2cc(-c3ccc(O)cc3)nc(N)c2C#N)cc1 | 27.8% (active) | 58.3% (active) | 49% (active) | -19.5%
COc1cc(C(=O)NN=Cc2ccc(N(C)C)cc2)cc(OC)c1OC | 37.3% (active) | 37.8% | 51.1% (active) | 22.3%
COCCn1c(C)cc(/C=C(\C#N)C(=O)OCC(=O)Nc2ccc(S(N)(=O)=O)cc2)c1C | 11.2% | 52.6% (active) | 46.3% (active) | -8.79%
COc1cc(C(=O)OCC(=O)Nc2ccc(N3CCOCC3)cc2)ccc1OCC(C)C | 14.1% | 54.5% (active) | 65.5% (active) | -7.28%
C/C(=N\N=C(N)N)c1cc(Cl)ccc1Cl | 26.9% | 102% (active) | 30.1% | 75.8% (active)
COc1ccc(Nc2nc(Nc3ccc(OC)cc3)nc(SC3=NCCS3)n2)cc1 | 19.6% | 53.3% (active) | 53.4% (active) | 4.27%
Cc1ccc(Cl)cc1NC(=O)COC(=O)CC(C)(C)C | 28.3% (active) | 62.4% (active) | 60.2% (active) | -10.5%
C/C(=N\NC(N)=S)c1ccc(Cl)s1 | 16.8% | 55.8% (active) | 35.5% | 21.2%
CCOC(=O)c1c(N)n(CCOC(=O)c2cccs2)c2nc3ccccc3nc12 | 0.69% | 21.6% | 23.7% | -11.6%
CCOc1ccc(NC(=O)COC(=O)c2ncc(Cl)c(Cl)c2Cl)cc1 | 21.6% | 38.4% | 36.8% | -18.7%
CC(=O)c1cccc(NC(=O)c2ccc([N+](=O)[O-])o2)c1 | 25% | 61.7% (active) | 61.9% (active) | -5.65%
NC1=CC(=O)C(=O)c2ccccc21 | 29.2% (active) | 54.9% (active) | 47% (active) | -6.09%
O=C(CCl)Nc1ccc(N2CCCCCC2)cc1 | 25% | 54.6% (active) | 51.3% (active) | -8.63%
CCOC(=O)c1ccc(NC(=O)CSc2nnc(COc3ccccc3OC)n2C)cc1 | -2.53% | 40.4% | 35.7% | -6.59%
CCC(C)(C)n1nnnc1CN1CCC(O)(c2cccc(C(F)(F)F)c2)CC1 | 8.87% | 41.6% (active) | 57.2% (active) | -2.12%
COc1ccc(C(=O)N/N=C(\c2ccccc2)c2ccccn2)cc1 | 76.4% (active) | 80.3% (active) | 84.9% (active) | 60.4% (active)
O=C(Nc1nc2ccc(F)cc2s1)c1ccc([N+](=O)[O-])o1 | -101% | 0.34% | 10% | -93.2%
O=C(COC(=O)Cc1ccc(F)cc1)NCCc1ccccc1 | 3.74% | 37.8% | 36.3% | -0.51%
O=C(Cc1ccc(Cl)cc1Cl)Nc1ccncc1Cl | 16.4% | 65.9% (active) | 70% (active) | 47.1% (active)
Cc1nn(CC(=O)NCCC2=CCCCC2)c(C)c1[N+](=O)[O-] | 17.5% | 48.9% (active) | 41.5% | -0.8%
CCOc1ccc(NC(=O)CSc2nc(O)c(C)c(=O)n2-c2ccc(F)cc2)cc1 | 5.33% | 60.6% (active) | 50.6% (active) | -14.2%
